From PubChem
This is a sample that favours compounds with a hit; in the whole collection about 7.1% have one here.
ATXN viability = viability counter-screen for ATXN expression inhibitors | S2 cells (HEK-293 line with an ATXN2-luciferase reporter) viability, CellTiter-Fluor protease fluorescence, 24 h | Potency, µM (top dose mostly 56.7 µM), most hits filed as cytotoxic | 400,000 compounds, 0.49% hits; further: potency means the concentration at half of the fitted maximal effect; nearly all actives have a fitted effect of over 40% in size
PINK1 expr mod = PINK1 expression modulation | Potency, µM (doses to about 76.6 µM), inactives show at the highest dose activation (PINK1 increase), actives largely listed as activators | 410,000 compounds, 0.2% hits | PINK1 immunofluorescence, high-content cytometry, 24 h; active means well fitted activation curve with a large enough effect; inconclusive means small, poorly fitted or top-dose-only effect; cell line not stated here; further: potency means the concentration at half of the fitted maximal effect; % of control where 0% means no effect; nearly all actives have a fitted effect of over 65% in size
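Fluorescence from anti-PINK1 antibody, together with nuclear and cell stains, was scanned on a laser-scanning cytometer. Before staining, stable-line cells were incubated 24 hours with compounds at 5 concentrations; primary antibody 12 h at 10 degrees C.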
SW480 rerep = induces DNA re-replication in SW480 colon adenocarcinoma cells. AID 624297. 340,000 compounds, 1.8% hits. SW480 DNA re-replication, Hoechst DNA content imaging, 48 h. Potency, µM (series often up to 46.1 µM), inactives show top-dose re-replication activation, usual class: activators; further: potency means the concentration at half of the fitted maximal effect; % of control where 0% means no effect; nearly all actives have a fitted effect of over 55% in size
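DNA re-replication was detected as more nuclei of elevated Hoechst intensity after 48 hr exposure to compound (23 nL pinned per well of 250 cells).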
MCF10A rerep = induces DNA re-replication in MCF 10a normal breast cells. MCF 10A DNA re-replication, Hoechst nuclear intensity, 48 h. Potency, µM (doses to about 46.1 µM), without a hit: at the top dose activity, positive = re-replication, hits mostly activators. 350,000 compounds, 2.9% hits. AID 624296; further: potency means the concentration at half of the fitted maximal effect; % of control where 0% means no effect; nearly all actives have a fitted effect of over 50% in size
ATXN2 expr inh = ATXN2 expression inhibition; HEK-293 ATXN2-luciferase reporter, luminescence, 24 h; Potency, µM (doses to about 57 µM), without a hit: at the highest dose activity change, negative = inhibition, usual class: inhibitors; 360,000 compounds, 0.72% hits; AID 1745845; further: potency means the concentration at half of the fitted maximal effect; on the % scale 0 is the no-effect control and ±100 the full control effect; nearly all actives have a fitted effect of over 55% in size
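qHTS (up to 57 uM final) was run with 24 h compound exposure of reporter cells at 37 °C. Each well was multiplexed: SteadyGlo luminescence measured ATXN2-luciferase expression after a fluorogenic Gly-Phe-AFC viability readout (25 uM final).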
IL1B secr inh = inflammasome signaling inhibition, IL-1 beta readout. THP-1 LPS/ATP IL-1B secretion, AlphaLISA, 16 h; stronger effect = lower value. activity change, % at 57.5 µM. 360,000 compounds, 4.7% hits. AID 743279; in the data active means activity change below about -50%; inconclusive means mostly about -30% to -49%; further: on the % scale 0 is the no-effect control and ±100 the full control effect
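THP-1 cells pretreated 1 hr with compounds (up to 57.5 uM final), then stimulated with LPS (250 ng/mL final) plus ATP (1.25 mM final); secreted IL-1B measured by AlphaLISA after 16 hr, decreased signal indicating inhibition.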
* = called active by the depositor; i = inactive; ? = inconclusive; · = not tested or not shown; [ ] = another dose, or the depositor's remark. Unless noted, the call rests on the fitted dose curve; in most records, active means well fitted curve in the direction sought with a large enough effect; inconclusive means small, poorly fitted or top-dose-only effect, or another doubt; inactive means no such curve, though single readings can be large; an effect the other way counts as inactive or inconclusive.

SMILES	ATXN viability	PINK1 expr mod	SW480 rerep	MCF10A rerep	ATXN2 expr inh	IL1B secr inh
Oc1ccc(Cc2ccccc2)c2cccnc12	i	4%	?	?	?	89
Cc1sc(NC(=O)CSC2=NCCS2)nc1-c1ccccc1	i	0%	0%	8.9µM*	26%	-97*
COC(=O)[C@H]1C[C@H](OC(=O)NCc2ccc(OC)c(OC)c2)[C@@]2(O)CN(S(=O)(=O)c3ccc(C)cc3)CC2[C@H]1C(=O)OC (some centres undefined)	i	1%	·	·	8%	-5
O=C(N/N=C/c1c(O)n(Cc2ccccc2)c(=O)c2ccccc12)c1cccnc1	·	0%	23%	?	17µM*	111
CC1(C)CC(O)CC(C)(C)N1[O]	·	·	·	·	17%	·
COc1ccc(C(=O)Nc2ccc(N3CCN(C(=O)c4cccs4)CC3)cc2)cc1Br	i	-1%	?	18µM*	·	-23
O=C(CSCn1nnc2c(=O)[nH]c(Cc3ccc(F)cc3)nc21)Nc1cccc(C(F)(F)F)c1	i	0%	·	·	8%	·
CC(C)(C)c1ccccc1OCCCCCNCCO	i	-1%[38.3 µM]	?	?	-36%	-53*
CC(=S)/C=C1\Sc2ccccc2N1C	i	4%[38.3 µM]	1%	1%	7%	-61*
O=C(CC1CCCC1)Nc1ccc(Br)cc1	i	2%	5%	-1%	42%	-56*
CCCn1nc(NC(=O)c2ccco2)c2cc3ccc(C)cc3nc21	·	-1%	13µM*	?	-6%	-12
O=C(C1CCN(S(=O)(=O)N2CCC3(CC2)OCCO3)CC1)N1CCN(Cc2ccccc2)CC1	i	-1%[38.3 µM]	5.8µM*	?	-9%	12
S=C1NC(c2ccccc2)=CC(c2ccccc2)N1 (centres undefined)	i	1%	-3%	?	-5%	-12
Cc1ccc(-c2cc(-c3ccccc3Cl)c(C#N)c(N)n2)o1	i	0%	?	?	3%	?
Cc1cc(C)cc(NC(=O)C2C3C=CC4(O3)C2C(=O)N(CCCN2CCCC2)C4C(=O)NC2CCCC(C)C2C)c1 (centres undefined)	?	0%	-4%	0%	-7%	?
CCOC(=O)c1c(NC(=O)C(C)OC(=O)C2=COCCO2)sc2c1CCCC2 (centres undefined)	i	3%	0%	?	-19%	7
Cc1nn(-c2ccc3nnc(C)n3n2)c(C)c1CCC(=O)Nc1ccc(OC(F)(F)F)cc1	·	-1%	·	·	·	·
COC(=O)CSc1nc2ccc(NC(=O)c3ccccc3C(=O)N3CCOCC3)cc2s1	i	7%	-4%	1%	5%	-65*
COc1ccc(C2Nc3ccccc3C(=O)N2c2ccc(Cl)cc2)cc1COc1ccc(NC(C)=O)cc1 (centres undefined)	·	1%	·	·	·	·
Cc1ccc(C2CC(=O)N(Cc3ccccc3F)c3c2c(C)nn3-c2nc(C)cc(C)n2)cc1 (centres undefined)	?	3%	·	·	?	·
O=C(Nc1ccc(OCc2cc(=O)n3ccccc3n2)cc1)c1ccccc1Cl	·	13%	·	·	·	·
O=C(NCCCN1CCN(Cc2ccccc2)CC1)C1CCN(S(=O)(=O)N2CCC3(CC2)OCCO3)CC1	i	-1%	-18%	4%	·	1
Cc1cccc(C)c1NC1=NC2(CCCCC2)N=C(N)N1	·	·	-22%	0%	·	?
CN(Cc1ccccc1)CC(O)COc1ccc(CNCCc2ccncc2)cc1 (centres undefined)	?	1%	18µM*	?	0%	-59*
CCc1ccc(-n2c(=O)c3sc4ccccc4c3n(Cc3cccc(F)c3)c2=O)cc1	i	0%	·	·	15%	·
SMILES	ATXN viability	PINK1 expr mod	SW480 rerep	MCF10A rerep	ATXN2 expr inh	IL1B secr inh
CCOc1ccc2nc(NC(=O)CSc3nc4c(c(=O)n(C)c(=O)n4C)n3C(C)C)sc2c1	?	-3%	5%	?	?	8
O=C(Nc1nc(-c2ccccn2)cs1)C1CCCC1	i	0%	4%	-2%	-12%	-71*
Cc1cc2cc(C#N)c(SCC(=O)Nc3nonc3C)nc2cc1C	i	?	?	15µM*	1%	52
CCC[C@H](NC(=O)C(C#N)=Cc1cccc(Br)n1)c1ccccc1	·	·	·	·	11µM*	·
COc1cc2cc(-c3ccc(OC)c(OC)c3C)nc(N)c2cc1OC	?	7%	1.6µM*	1.6µM*	-10%	5
COc1ccc(C(=O)NCC(c2ccc3c(c2)OCO3)N2CCOCC2)cc1OC (centres undefined)	i	-2%	·	·	4%	·
CCn1c2ccc(C)cc2c2nnc(SCCN3CCCCC3)nc21	i	-1%	1%	5%	-19%	-66*
CCOc1ccc(-c2cc3c(=O)n(Cc4nc(-c5ccc(OCC)c(OC)c5)oc4C)ccn3n2)cc1Cl	i	1%	·	·	0%	·
CCOc1ccc2nc(C)cc(Nc3ccc(N4CCOCC4)cc3)c2c1	·	·	?	0%	·	·
Nc1cc2c3c(cccc3c1)C(=O)N(CCN1CCCC1)C2=O	?	-2%	15µM*	?	?	-99*
Oc1ccc(CN2CCc3ccccc3C2)c2cccnc12	·	-1%	?	2.3µM*	?	12
O=c1c2ccccc2nc(/C=C/c2ccccc2)n1CCCO	i	-1%	?	3%	4%	-17
O=C(NCc1ccccc1Cl)c1ccc(CSc2nc3ccncc3[nH]2)cc1	i	-1%	-4%	13%	0%	-76*
O=C1N/C(=C/c2ccc(N3CCCC3)cc2)C(=O)N1c1ccccc1	?	?	?	?	-7%	3
